Inconclusive results are not listed. Calls of active or inactive are those of the source. Unless noted, calls come from the whole dose curve; as a rule, active = well fitted curve in the direction sought with a large enough effect in the repeat runs; inconclusive = weak or mixed curves; inactive = no such curve, though single readings can be large; an effect the other way counts as inactive or inconclusive.
What was measured:
[1] = qHTS assay to identify small molecule agonists of the vitamin D receptor (VDR) signaling pathway - cell viability counter screen (AID 743224); note: series mostly up to about 63 µM; nearly all actives have a fitted effect of over 50% in size
How it was run: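 In parallel with the bla FRET readout, cytotoxicity toward VDR-bla cells after 16 h compound exposure was assessed by CellTiter-Glo, with luminescence recorded after a 30 min room-temperature incubation.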

[2] = qHTS assay to identify small molecule antagonists of the vitamin D receptor (VDR) signaling pathway - cell viability counter screen (AID 743225); note: nearly all actives have a fitted effect of over 50% in size
How it was run: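 Cytotoxicity counter screen read by CellTiter-Glo luminescence (30 min, room temperature) in the same wells as the VDR-bla antagonist readout. HEK 293T VDR-UAS-bla cells had 16 h at 37C with compound and 3 nM (final) 1-alpha,25-dihydroxyvitamin D3, then 2 h with FRET substrate.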

[3] = qHTS assay to identify small molecule agonists of the NFkB signaling pathway (AID 1159509; active = well fitted curve in the direction sought with a large enough effect in the signal ratio in the repeat runs, not every such curve was filed as active; the % refers to the signal ratio; note: series mostly up to about 61 µM)
How it was run: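 Beta-lactamase reporter assay run in quantitative high-throughput format on an NF-kB-responsive ME-180 line, with 5 hr compound treatment and a FRET-based blue/green fluorescence readout.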

[4] = qHTS assay to identify small molecule agonists of the endoplasmic reticulum stress response signaling pathway (AID 1159516; active = well fitted activation curve with a large enough effect in the signal ratio in the repeat runs, not every such curve was filed as active; the % refers to the signal ratio)
How it was run: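 Beta-lactamase expression from the ER stress response element in HeLa reporter cells is quantified with the LiveBLAzer B/G FRET substrate, read at 405 nm excitation after 2 hr at room temperature, following 5 hr compound treatment at 37 C.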

[5] = qHTS assay to identify small molecule agonists of the endoplasmic reticulum stress response signaling pathway - cell viability counter screen (AID 1159517; calls by dose curve; note: series mostly up to about 61 µM; nearly all actives have a fitted effect of over 50% in size)
How it was run: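 After overnight attachment, ESRE-bla HeLa cells were treated with Tox21 library compounds for 5 hr. CellTiter-Glo luminescence, read 30 min post-addition at room temperature, reported viability.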

[6] = qHTS assay to identify small molecule antagonists of the retinoid-related orphan receptor gamma (ROR-gamma) signaling pathway - cell viability counter screen (AID 1159520); note: nearly all actives have a fitted effect of over 50% in size
How it was run: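 Cytotoxicity was read from cellular ATP (CellTiter-Glo luminescence) after 16 hr at 37 C with 1 uM doxycycline induction. The inducer was added 2 hr after compound transfer to Tet-on ROR gamma CHO cells.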

[7] = qHTS assay to identify small molecule agonists of the AP-1 signaling pathway (AID 1159526; calls by dose curve)
[8] = target: Retinoic acid receptor RXR-alpha (Homo sapiens) (UniProt P19793); experiment: qHTS assay to identify small molecule agonists of the RXR signaling pathway (AID 1159527; calls by dose curve; note: nearly all actives have a fitted effect of over 35% in size)
How it was run: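 Agonist-mode beta-lactamase reporter assay: HEK 293T RXR-alpha-UAS-bla cells treated 16 hr at 37 C with compounds, 9-cis retinoic acid as positive control. LiveBLAzer FRET substrate, 405 nm excitation, 460/530 nm emission.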

[9] = qHTS assay to identify small molecule agonists of the RXR signaling pathway - cell viability counter screen (AID 1159529); note: nearly all actives have a fitted effect of over 50% in size; note: potency is the fitted concentration of half-maximal effect
How it was run: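 CellTiter-Glo luminescence gave viability in the wells also read for beta-lactamase. Cells (RXR-alpha-UAS-bla HEK 293T, 2% charcoal-stripped FBS medium) had 5 hr plating, then 16 hr compound exposure at 37 C; tetraoctyl ammonium bromide served as positive control.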

[10] = qHTS assay to identify small molecule antagonists of the retinoid acid receptor (RAR) signaling pathway - cell viability counter screen (AID 1159551); note: nearly all actives have a fitted effect of over 35% in size
How it was run: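 Viability of C3RL4 cells is quantified from ATP by luminescence after 6 h treatment at 37 C with compounds and 1 uM retinol.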

[11] = qHTS assay to identify small molecule agonists of the retinoic acid receptor (RAR) signaling pathway (AID 1159553)
How it was run: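 Compounds dissolved in DMSO were pinned onto C3RL4 cells seeded the previous day, and plates were held 6 hr at 37 C. RARE-driven luciferase output was then read by luminescence.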

[12] = qHTS assay to identify small molecule antagonists of the estrogen related receptor (ERR) signaling pathway from Tox21 library - cell viability counter screen (AID 1224834); note: nearly all actives have a fitted effect of over 30% in size
How it was run: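 In this quantitative HTS format, ERR cells receive compounds in DMSO and are incubated for 17.5 h at 37 C. Live-cell protease activity is then detected with CellTiter-Fluor.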

[13] = target: Nuclear receptor ROR-gamma (Homo sapiens) (UniProt P51449); experiment: qHTS assay to identify small molecule antagonists of the retinoid-related orphan receptor gamma (ROR-gamma) signaling pathway (AID 1159521; note: nearly all actives have a fitted effect of over 50% in size; note: potency is the fitted concentration of half-maximal effect)
How it was run: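 Antagonist read-out: drop in luminescence (ONE-Glo) from an RORE-LUC reporter in CHO cells with doxycycline-inducible ROR-gamma; 2 hr compound pretreatment, 1 uM doxycycline, 16 hr incubation at 37 C.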

[14] = qHTS assay to identify small molecule agonists of the AP-1 signaling pathway - cell viability counter screen (AID 1159525; calls by dose curve; note: nearly all actives have a fitted effect of over 55% in size)
How it was run: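 Intracellular ATP by Cell Titer Glo luminescence (30 min, RT) in the same ME-180 AP-1-bla wells after the 5 h compound exposure at 37 °C. Normalised to tetra n-octyl ammonium bromide and DMSO controls.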

[15] = qHTS assay to identify small molecule antagonists of the retinoic acid receptor (RAR) signaling pathway (AID 1159552; note: nearly all actives have a fitted effect of over 50% in size)
How it was run: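 Luminescent RARE reporter read-out in C3RL4 cells: 6 hr co-treatment at 37 C of test compounds with retinol at 1 uM final. Cells plated overnight beforehand; luciferase reagent incubated 30 min at room temperature before reading.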

[16] = qHTS assay to identify small molecule agonists of the NFkB signaling pathway - cell viability counter screen (AID 1159515; calls by dose curve; note: series mostly up to about 61 µM; nearly all actives have a fitted effect of over 55% in size)
How it was run: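 Plate 2,000 NFkB-bla ME-180 cells/well; incubate overnight. Add compounds, 5 hr at 37 C. Add FRET substrate, 1.5 hr RT. Add CellTiter-Glo, 30 min RT; read luminescence.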

[17] = qHTS assay to identify small molecule antagonists of the estrogen related receptor (ERR) signaling pathway - cell viability counter screen (AID 1224818);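 note: series mostly up to about 46 µM; viability measured after 17.5 h of compound exposure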
How it was run: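 Cytotoxicity check run alongside the ERR antagonist screen: cells exposed to test compounds 17.5 h at 37 C, viability taken as CellTiter-Fluor fluorescence intensity.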

[18] = tested on: estrogen-related receptor alpha (ERRalpha) with PGC-1alpha coactivator, human; experiment: qHTS assay to identify small molecule antagonists of the estrogen related receptor signaling pathway with the pleiotropic PPARgamma coactivator (PGC) (AID 1224821; calls by dose curve)
How it was run: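 Screening used NTP's PGC/ERR cells, dosed via pin tool with compound in DMSO alongside positive and negative controls. After 18 h at 37 C, One-Glo reagent sat 30 min at room temperature before luminescence detection.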

[19] = qHTS assay to identify small molecule antagonists of the estrogen related receptor signaling pathway with the pleiotropic PPARgamma coactivator (PGC) cell viability counter screen (AID 1224822;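 note: series mostly up to about 46 µM; viability read after 17.5 h compound exposure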)
How it was run: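 Viable cell signal (CellTiter-Fluor, 30 min, 37 C/5% CO2) was measured in PGC/ERR cells after a 17.5 h compound incubation.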

[20] = qHTS assay to identify small molecule agonists of the estrogen related receptor signaling pathway with the pleiotropic PPARgamma coactivator (PGC) (AID 1224823)
How it was run: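 In this quantitative high-throughput screen, an 18 h, 37 C treatment of PGC/ERR cells with compounds in DMSO preceded a One-Glo luminescence read taken after 30 min at room temperature.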

Measured: Potency

Retinoic acid receptor RXR-alpha (Homo sapiens), sequence (P19793 whole entry, looked up): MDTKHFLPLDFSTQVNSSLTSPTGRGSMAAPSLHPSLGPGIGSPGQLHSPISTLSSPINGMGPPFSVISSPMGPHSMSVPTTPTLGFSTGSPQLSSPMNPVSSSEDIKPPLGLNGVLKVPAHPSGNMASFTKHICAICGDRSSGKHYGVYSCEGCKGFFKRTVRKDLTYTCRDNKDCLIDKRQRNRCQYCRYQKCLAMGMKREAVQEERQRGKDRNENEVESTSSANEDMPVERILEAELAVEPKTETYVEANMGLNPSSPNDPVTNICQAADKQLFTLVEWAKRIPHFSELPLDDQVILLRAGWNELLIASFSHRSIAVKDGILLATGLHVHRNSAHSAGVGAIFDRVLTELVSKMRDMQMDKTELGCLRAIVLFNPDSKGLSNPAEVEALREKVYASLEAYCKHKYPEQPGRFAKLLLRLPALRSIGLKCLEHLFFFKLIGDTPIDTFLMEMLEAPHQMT

CCN(CC)C(=O)N(CC)CC
inactive: [1] | [2] | [3] | [4] | [5] | [6] | [7] | [8] | [9] | [10] | [11] | [12]

CC1(O)CSC(C)(O)CS1 (stereo unspecified)
inactive: [2] | [3] | [4] | [6] | [13] | [14] | [9] | [10] | [15] | [11]

COC(C)CCO (stereo unspecified)
inactive: [1] | [2] | [3] | [16] | [6] | [14] | [7] | [8] | [9] | [10] | [15] | [11] | [12]

CCCCCCCCc1ccc(S(=O)(=O)O)cc1
active: [9] 24.3 µM
inactive: [2] | [16] | [4] | [5] | [6] | [13] | [14] | [10] | [15] | [11] | [12]

Oc1ccccc1C=NCc1ccccc1
inactive: [2] | [3] | [4] | [5] | [6] | [14] | [7] | [8] | [9] | [10] | [15] | [11] | [12]

O=[N+]([O-])c1nccn1CO[C@@H](CO)[C@H](O)CO
inactive: [1] | [2] | [3] | [16] | [6] | [13] | [7] | [8] | [9] | [10] | [15] | [11]

CC1=C2[C@H](/C=C(\C)C(=O)O)CC[C@@H](C)[C@H]2CC1
inactive: [2] | [3] | [4] | [5] | [6] | [13] | [14] | [10] | [15] | [12]

CCOC(=O)COc1ccc2c(c1)CC(NCC(O)c1cccc(Cl)c1)CC2 (stereo unspecified)
inactive: [1] | [5] | [6] | [13] | [10] | [15] | [11]

CCCCCCCCCC#N
inactive: [2] | [16] | [4] | [5] | [6] | [13] | [14] | [10]

CCCCCCCCCCCCCCCCOP(=O)([O-])OCC[N+](C)(C)C
inactive: [16] | [4] | [6] | [13] | [10] | [15] | [11]

COc1ccccc1OCC(O)COC(N)=O (stereo unspecified)
inactive: [1] | [2] | [16] | [4] | [5] | [6] | [13] | [8] | [9] | [10] | [15] | [11] | [12]

O=Cc1ccc(O)c(O)c1O
inactive: [2] | [16] | [4] | [5] | [6] | [13] | [14] | [9] | [10] | [15]

C/C(=N\O)[C@@H](C)NCC(C)(C)CN[C@H](C)/C(C)=N/O
inactive: [1] | [2] | [6] | [13] | [7] | [8] | [9] | [10] | [11] | [12]

COc1ccccc1N1CCN(CCCNc2cc(=O)n(C)c(=O)n2C)CC1
inactive: [1] | [2] | [16] | [4] | [6] | [14] | [7] | [8] | [9] | [10] | [15] | [11] | [17] | [18] | [19] | [20] | [12]

CCC/C=C/CO
inactive: [1] | [2] | [16] | [4] | [5] | [6] | [7] | [8] | [10] | [11] | [12]

CCN(CCCc1ccccc1)CCCc1ccccc1
inactive: [1] | [2] | [16] | [4] | [5] | [6] | [13] | [14] | [10] | [15] | [11] | [12]

Cc1c(N)cccc1N
inactive: [1] | [2] | [16] | [4] | [6] | [13] | [7] | [9] | [10]

OCc1c2ccccc2cc2ccccc12
inactive: [2] | [16] | [5] | [6] | [13] | [14] | [8] | [9] | [10] | [15] | [12]

C=CCc1cc(OC)c(O)c(C(=O)NCCO)c1
inactive: [1] | [2] | [16] | [4] | [5] | [6] | [13] | [7] | [8] | [9] | [10] | [15] | [11] | [12]

c1ccc(CN(CC2=NCCN2)c2ccccc2)cc1
inactive: [1] | [2] | [16] | [5] | [6] | [14] | [7] | [8] | [9] | [10] | [15] | [11]

CC(C)O
inactive: [2] | [16] | [4] | [5] | [6] | [9] | [10] | [12]
active: [13] 65.6 µM

CC(=O)Oc1cc(C(C)C)c(OCCN(C)C)cc1C
inactive: [1] | [2] | [16] | [4] | [5] | [6] | [13] | [14] | [9] | [10] | [17] | [19] | [12]

O=C1CCC(C2CCCCC2)CC1
inactive: [2] | [16] | [4] | [6] | [7] | [8] | [9] | [10] | [15] | [11] | [12]

Reference: PubChem BioAssay (Tox21)
